The nature of assay [1]: qHTS Assay for Identification of Small Molecule Agonists for Thrombopoietin (TPO) Signaling Pathway (AID 917). The essentials:
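Activators of TPO signaling were sought in murine Ba/F3 cells transfected with the human receptor, using a luciferase gene driven by the Glycoprotein IIb promoter; 24-hr compound exposure at 37 C alongside 26 pM TPO, in IL-3-free medium.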

The subject of another assay is 7G8. Kind of assay: qHTS profiling for inhibitors of Plasmodium falciparum proliferation (AID 504749). Also: nearly all actives have a fitted effect of over 60% in size. Also: potency is read from the fitted curve at half-maximal effect. As to conditions: P. falciparum in erythrocytes, SYBR Green DNA, 72 h; series mostly up to 12.8 µM. In outline:
(§1)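 P. falciparum-infected erythrocytes (0.3% parasitemia, 2.5% hematocrit) incubated with compound 72 h at 37 C, 5% CO2. Parasite DNA detected by SYBR Green after lysis, overnight at room temperature; normalised to 0.29 uM artemisinin and DMSO.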
On the technique in general: Quantitative high-throughput screening tests each substance at several concentrations.

The test system of the next assay is ATS95. The description is as above. As to conditions: P. falciparum in erythrocytes, SYBR Green DNA, 72 h; series mostly up to 12.8 µM. In outline: as §1
A further assay relates to C2A. Described as above. As to conditions: P. falciparum in erythrocytes, SYBR Green DNA, 72 h; series mostly up to 12.8 µM. In outline:
as §1

In the next assay the test system is CP217. The description is as above. The settings on record: P. falciparum in erythrocytes, SYBR Green DNA, 72 h; series mostly up to 12.8 µM. The essentials:
as §1

For another assay, the system named is CP237. Described as above. As to conditions: P. falciparum in erythrocytes, SYBR Green DNA, 72 h; series mostly up to 12.8 µM. In outline:
as §1

The next assay relates to CP252. The description is as above. The settings on record: P. falciparum in erythrocytes, SYBR Green DNA, 72 h; series mostly up to 12.8 µM. The essentials:
as §1

The next assay has as its system CP268. The assay is described as above. The settings on record: P. falciparum in erythrocytes, SYBR Green DNA, 72 h; series mostly up to 12.8 µM. The essentials:
as §1

A further assay deals with CP269. The assay is described as above. As to conditions: P. falciparum in erythrocytes, SYBR Green DNA, 72 h; series mostly up to 12.8 µM. In outline:
as §1

The next assay deals with CP286. The assay is described as above. The settings on record: P. falciparum in erythrocytes, SYBR Green DNA, 72 h; series mostly up to 12.8 µM. The essentials: as §1
For another assay, the system named is CP291. The description is as above. As to conditions: P. falciparum in erythrocytes, SYBR Green DNA, 72 h; series mostly up to 12.8 µM. The essentials: as §1
Another assay has as its system CP305. The description is as above. As to conditions: P. falciparum in erythrocytes, SYBR Green DNA, 72 h; series mostly up to 12.8 µM. The essentials:
as §1

The next assay has as its system CP335. The description is as above. As to conditions: P. falciparum in erythrocytes, SYBR Green DNA, 72 h; series mostly up to 12.8 µM. In outline: as §1
In another assay the test system is DFO2036. The assay is described as above. As to conditions: P. falciparum in erythrocytes, SYBR Green DNA, 72 h; series mostly up to 12.8 µM. The essentials: as §1
The next assay has as its system DIV30. The assay is described as above. As to conditions: P. falciparum in erythrocytes, SYBR Green DNA, 72 h; series mostly up to 12.8 µM. In outline: as §1
A further assay concerns ECU. Described as above. As to conditions: P. falciparum in erythrocytes, SYBR Green DNA, 72 h; series mostly up to 12.8 µM. The essentials:
as §1

The subject of a further assay is HB3. The description is as above. As to conditions: P. falciparum in erythrocytes, SYBR Green DNA, 72 h; series mostly up to 12.8 µM. In outline:
as §1

The test system of the next assay is P94_40. Described as above. The settings on record: P. falciparum in erythrocytes, SYBR Green DNA, 72 h; series mostly up to 12.8 µM. In outline: as §1
The next assay deals with PC26. Described as above. As to conditions: P. falciparum in erythrocytes, SYBR Green DNA, 72 h; series mostly up to 12.8 µM. The essentials:
as §1

In another assay the test system is TAB165. Described as above. The settings on record: P. falciparum in erythrocytes, SYBR Green DNA, 72 h; series mostly up to 12.8 µM. In outline:
as §1

For 14 compounds, outcome and Potency results are on record in PubChem BioAssay (NCATS).

Records with an inconclusive call do not appear. Activity calls are given as the source filed them. Calls follow the shape of the dose curve; as a rule, active = well fitted curve in the direction sought with a large enough effect; inconclusive = small, poorly fitted or top-dose-only effect, or another doubt; inactive = no such curve, though single readings can be large; an effect the other way counts as inactive or inconclusive.

As for `CCCN(CCC)C(=O)[C@@H](CCC(=O)O)NC(=O)c1ccccc1`, the compound was classed as inactive in assay [1]. For the same compound, the Potency result in the assay with 7G8, in the assay with ATS95, in the assay on C2A, with CP217, in the assay with CP237 and in the assay with CP252 was “inactive” in each case. Moreover, the Potency result in the assay with CP268, in the assay with CP269, in the assay with CP286, in the assay with CP291, in the assay on CP305 and in the assay with CP335 was “inactive” in each case. The Potency result with DFO2036, in the assay with DIV30, in the assay on ECU, with HB3, in the assay on P94_40 and with PC26 was “inactive” each time. Moreover, the Potency entry in the assay with TAB165 is “inactive”.
Consider `NC(=O)c1cc[n+](CC2=C(C(=O)O)N3C(=O)[C@@H](NC(=O)[C@H](c4ccccc4)S(=O)(=O)[O-])[C@@H]3SC2)cc1`, for which the compound was classed as inactive in assay [1]. For the same compound, the Potency is 178 nM (active) in the assay on 7G8; 3550 nM (active) in the assay with ATS95; 1410 nM (active) in the assay with CP237; 4050 nM (active) with CP268; 1610 nM (active) in the assay on CP269; 1780 nM (active) in the assay on CP286. The Potency in the assay on CP305 was 2560 nM (active); in the assay with CP335, 1610 nM (active); in the assay on DFO2036, 1780 nM (active); in the assay with DIV30, 2280 nM (active); with ECU, 2000 nM (active); in the assay on HB3, 891 nM (active). For the same compound, the Potency was 1260 nM (active) in the assay with P94_40, 1810 nM (active) with PC26 and 1000 nM (active) in the assay on TAB165.
For `CCn1cc(C(=O)O)c(=O)c2cc(F)c(N3CCN[C@@H](C)C3)c(F)c21`, the result in assay [1] was inactive. For the same compound, the Potency entry in the assay with 7G8, in the assay with ATS95, in the assay with C2A, in the assay on CP217, in the assay with CP237 and in the assay on CP252 was “inactive” throughout. Moreover, the Potency entry in the assay on CP269, in the assay on DFO2036, with DIV30, with ECU, in the assay with HB3 and with P94_40 was “inactive” in each case. Moreover, the Potency result in the assay on PC26 and in the assay on TAB165 was “inactive” in each case.
Consider `COc1ccc([C@H]2Sc3ccccc3N(CCN(C)C)C(=O)[C@H]2OC(C)=O)cc1`, for which the outcome in assay [1] was inactive.
The same measure, in the same setting: next, `CCCCCN(CCCCC)C(=O)[C@H](CCC(=O)O)NC(=O)c1ccc(Cl)c(Cl)c1`: “inactive”.
Regarding `CCCN[C@@H](C)C(=O)Nc1c(C)csc1C(=O)OC`, the Potency result in the assay on 7G8, in the assay on ATS95, with C2A, in the assay on CP217, with CP237 and with CP252 was “inactive” each time. Moreover, the Potency result with CP268, in the assay on CP269, in the assay on CP286, with CP291, in the assay with CP305 and with CP335 was “inactive” each time. Also, the Potency entry in the assay with DFO2036, in the assay on DIV30, in the assay on ECU, in the assay on HB3, with P94_40 and in the assay with PC26 was “inactive” in each case. For the same compound, in the assay on TAB165, the Potency result was “inactive”.
As to `NC(=O)OC[C@H](O)COc1ccc(Cl)cc1`, the Potency entry in the assay on 7G8, in the assay with ATS95, with C2A, in the assay with CP217, in the assay with CP237 and with CP252 was “inactive” each time. The Potency result with CP268, in the assay with CP269, in the assay with CP286, in the assay on CP291, in the assay on CP305 and in the assay on CP335 was “inactive” throughout. The Potency entry in the assay on DFO2036, in the assay with DIV30, with ECU, with HB3, in the assay with P94_40 and with PC26 was “inactive” in each case. Besides, in the assay on TAB165, the Potency result is “inactive”.
Regarding `COc1ccccc1OC[C@H](O)COC(N)=O`, the Potency result with 7G8, in the assay on ATS95, in the assay with C2A, in the assay with CP217, in the assay with CP237 and in the assay with CP252 was “inactive” each time. Also, the Potency result in the assay with CP268, in the assay with CP269, in the assay on CP286, with CP291, with CP305 and with CP335 was “inactive” in each case. Also, the Potency entry in the assay on DFO2036, in the assay on DIV30, with ECU, with HB3, with P94_40 and in the assay on PC26 was “inactive” in each case. Also, in the assay on TAB165, the Potency result was “inactive”.
In the case of `CO/N=C(\C(=O)N[C@@H]1C(=O)N2C(C(=O)O)=C(COC(C)=O)CS[C@@H]12)c1csc(N)n1`, the compound was classed as inactive in [1]. The Potency entry in the assay with 7G8, in the assay with ATS95, in the assay on C2A, with CP217, with CP237 and in the assay with CP252 was “inactive” in each case. The Potency entry in the assay on CP268, in the assay with CP269, with CP286, with CP291, in the assay with CP305 and in the assay with CP335 was “inactive” each time. In addition, the Potency result in the assay with DFO2036, with DIV30, in the assay on ECU, with HB3, with P94_40 and in the assay with PC26 was “inactive” each time. The Potency result with TAB165 is “inactive”.
`CN1[C@@H](CC(=O)c2ccccc2)CCC[C@@H]1C[C@@H](O)c1ccccc1`: the result in assay [1] was inactive.
As to `CCC[C@H]1C(=O)N2C(N(C)C)=Nc3ccc(C)cc3N2C1=O`, the Potency entry in the assay on 7G8, with ATS95, with C2A, in the assay with CP217, with CP237 and in the assay on CP252 was “inactive” throughout. For the same compound, the Potency entry with CP268, in the assay with CP269, in the assay on CP286, with CP291, with CP305 and with CP335 was “inactive” throughout. Further, the Potency entry in the assay on DFO2036, in the assay on DIV30, in the assay on ECU, in the assay on HB3, with P94_40 and in the assay on PC26 was “inactive” each time. In the assay with TAB165, the Potency entry was “inactive”.
On to `CCN(CC)CCC[C@H](C)Nc1c2ccc(Cl)cc2nc2ccc(OC)cc12`, for which the Potency in the assay with 7G8 is 282 nM (active); in the assay with ATS95, 631 nM (active); in the assay with C2A, 447 nM (active); in the assay on CP217 it was 794 nM (active); with CP237, 316 nM (active); in the assay on CP252, 794 nM (active). The Potency was 478 nM (active) in the assay on CP268; 757 nM (active) in the assay on CP269; 282 nM (active) in the assay on CP286; 379 nM (active) with CP291; 379 nM (active) in the assay with CP305; 536 nM (active) in the assay with CP335. Besides, the Potency is 398 nM (active) in the assay with DFO2036; 1070 nM (active) with DIV30; 447 nM (active) in the assay on ECU; 251 nM (active) in the assay with HB3; 562 nM (active) with P94_40; 675 nM (active) in the assay with PC26. The Potency in the assay on TAB165 is 398 nM (active).
For the compound `COc1c(O)cc2c(c1O)[C@@H]1O[C@@H](CO)[C@@H](O)[C@@H](O)[C@@H]1OC2=O`, the Potency entry in the assay on 7G8, with ATS95, with C2A, with CP217, with CP237 and in the assay with CP252 was “inactive” in each case. For the same compound, the Potency result with CP268, in the assay on CP269, in the assay with CP286, in the assay on CP291, in the assay on CP305 and in the assay with CP335 was “inactive” each time. In addition, the Potency result in the assay with DFO2036, in the assay with DIV30, in the assay on ECU, in the assay on HB3, in the assay on P94_40 and with PC26 was “inactive” in each case. Further, the Potency entry in the assay with TAB165 is “inactive”.
`CC(=O)O[C@@H](C)C[N+](C)(C)C`: in assay [1], the compound was classed as inactive. The Potency result in the assay on 7G8, in the assay on C2A, with CP217, in the assay with CP237, with CP252 and with CP268 was “inactive” each time. The Potency result with CP269, in the assay on CP286, with CP291, in the assay with CP305, with CP335 and with DFO2036 was “inactive” in each case. For the same compound, the Potency result in the assay with DIV30, with ECU, in the assay with HB3, in the assay with PC26 and in the assay on TAB165 was “inactive” in each case.
